Experimental findings from PubChem BioAssay (NCI) are described below.

Compounds without any hit were thinned out: in the full panel of roughly 83,000, 20% have a hit.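 48-hour exposure, single concentration, 96-well plates; percent growth endpoint where 0 means no net growth. Active: below 10.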 Unmarked numbers belong to inactive results. Calls of active or inactive are those of the source.

Common to all, as to assay: NCI-60 one-dose screen, 48 h (100 = growth as untreated, 0 = no growth, -100 = all killed)
In assay [1] the test system is NCI-H23 lung. To be noted: 10 µM unless noted.
The subject of assay [2] is NCI-H226 lung. Conditions: 10 µM unless noted.
Assay [3] concerns NCI-H322M lung. To be noted: 10 µM unless noted.
Assay [4] relates to HOP-62 NSCLC. To be noted: 10 µM unless noted.
In assay [5] the test system is NCI-H460 lung. To be noted: 10 µM unless noted.
In assay [6] the test system is HOP-92 NSCLC. To be noted: 10 µM unless noted.
For assay [7], the system named is NCI-H522 lung. To be noted: 10 µM unless noted.
The test system of assay [8] is A549/ATCC NSCLC. Conditions: 10 µM unless noted.
Assay [9] has as its system 786-0 renal. Conditions: 10 µM unless noted.
For assay [10], the system named is COLO 205 colon. Conditions: 10 µM unless noted.
Assay [11] relates to DU-145 prostate. Conditions: 10 µM unless noted.
For assay [12], the system named is K-562 leukemia. Conditions: 10 µM unless noted.
Assay [13] relates to MALME-3M melanoma. Conditions: 10 µM unless noted.
The subject of assay [14] is MDA-MB-231 breast. Conditions: 10 µM unless noted.
Assay [15] has as its system SF-268 CNS. To be noted: 10 µM unless noted.
Assay [16] relates to SF-295 CNS. Conditions: 10 µM unless noted.
Assay [17] has as its system SF-539 CNS. Conditions: 10 µM unless noted.
Assay [18] relates to UACC-257 melanoma. Conditions: 10 µM.
The test system of assay [19] is M14 melanoma. Conditions: 10 µM unless noted.
The subject of assay [20] is RXF 393 renal. Conditions: 10 µM unless noted.

Turning to `COc1cccc(NC(=O)Cn2cc3c(=O)oc4ccccc4c3n2)c1`, the growth in assay [1] is 102%; in assay [2] it was 104%; in assay [3], 98.9%; in [4], 116%; in assay [5], 101%; in assay [6], 93.8%. The growth is 83.1% in assay [7]; 105% in assay [8]; 98.4% in assay [9]; 101% in assay [10]; 103% in assay [11]; 103% in assay [12]. The growth was 103% in assay [13]; 96.6% in [14]; 103% in [15]; 97.2% in [16]; 102% in [17]; 101% in assay [18]. In addition, in [19], the growth is 101%.
Turning to `COc1ccc2c(c1)C(C)Cc1c(N(C)C)ncnc1N2C` (configuration not stated), the growth was 52.7% in assay [1]; 81.6% in assay [2]; 53.9% in assay [3]; 35.5% in [4]; 16.1% in assay [5]; 50.5% in assay [6]. Besides, the growth is -0.111% (active) in [7]; 50.5% in assay [8]; 33% in assay [9]; 15.8% in [10]; 53.5% in assay [11]; 15.1% in assay [12]. The growth in [13] was 56.4%; in [14], 54.3%; in assay [20], 49%; in assay [15], 46.1%; in [16], 9.16% (active); in assay [17], 6.17% (active). In [19], the growth was 25.5%.
For the molecule `O=Nc1c(-c2c(O)[nH]c3ccc([N+](=O)[O-])cc23)[nH]c2ccc(O)cc12`, the growth is 3.19% (active) in assay [1]; -4.7% (active) in assay [2]; 7.21% (active) in [3]; -9.77% (active) in [4]; -28.5% (active) in assay [5]; -3.1% (active) in assay [6]. The growth is -79.1% (active) in assay [7]; 10.6% in [8]; 4.21% (active) in assay [9]; 65.8% in [10]; 6.72% (active) in [11]; 20.9% in assay [12]. For the same molecule, the growth in assay [13] was 11.7%; in assay [14], 25.4%; in assay [15], 6.5% (active); in assay [16], 20.9%; in [17] it was -34.1% (active); in assay [18], 9.29% (active). In addition, the growth in [19] was 11.4%.
As for `CC[C@H](C)[C@@H]1NC(=O)[C@H]([C@@H](C)O)NC(=O)C(Cc2ccccc2)NC(=O)[C@@H]2CCCN2C(=O)C(C(C)C)NC(=O)C(Cc2ccccc2)NC(=O)CNC(=O)[C@@H]2CCCN2C1=O` (some centres not stated), the growth in [1] was 82.5%; in assay [2], 65.8%; in assay [3], 85.3%; in assay [4] it was 76%; in [5] it was 55.7%; in assay [6] it was -18.4% (active). Further, the growth in [7] is 55.5%; in assay [8] it was 56.6%; in assay [9], 39.9%; in assay [10], 79.7%; in [11] it was 83.6%; in assay [12], 20.9%. Besides, the growth is 64% in [13]; 26.4% in assay [14]; 72.8% in assay [15]; 74.2% in assay [16]; 83.2% in assay [17]; 60.7% in assay [18]. For the same molecule, in assay [19], the growth is 22.2%.
As for `O=S(=O)(NCCCNc1cc(-c2cn(-c3ccccc3)nc2-c2cccc(O)c2)ccn1)c1ccc(C(F)(F)F)cc1`, the growth is 43.9% in assay [1]; 49.6% in assay [2]; 49.8% in assay [3]; 50.9% in assay [4]; 22.2% in assay [5]; 29% in [6]. The growth is 69.7% in [7]; 35.1% in [8]; -8.06% (active) in assay [9]; -57.3% (active) in [10]; 60.8% in assay [11]; 3.42% (active) in [12]. Besides, the growth is 22.7% in [13]; 4.73% (active) in assay [14]; 24.7% in assay [20]; 44.1% in [15]; -3.81% (active) in assay [16]; 36.7% in assay [17]. In [19], the growth is 23.5%.
`Cc1cc(Nc2nc(-c3ccc(F)cc3)nc3ccccc23)n[nH]1`: the growth in [1] was 57.3%; in assay [2], 58.6%; in assay [3], 65.5%; in assay [4], 78.6%; in assay [5], 35.6%; in assay [6], 30.5%. Further, the growth in assay [7] was 27.7%; in [8], 13.8%; in [9], 56.9%; in assay [10] it was 40.3%; in [11], 77.1%; in assay [12], 36.6%. Also, the growth in assay [13] was 57%; in [14], 78.7%; in assay [15] it was 63.3%; in assay [16], 64.4%; in [17], 66.6%; in [18], 47.2%. In assay [19], the growth was 53.5%.
Consider `CC/C=C\C[C@H](O)C/C=C1/C(=O)C(Cl)=C[C@@H]1C/C=C\CCCC(=O)O`, for which the growth in assay [1] is 70.2%; in assay [2] it was 89.6%; in [3] it was 94.5%; in assay [4], 96.8%; in assay [5], 97.7%; in assay [6], 98.3%. Moreover, the growth in assay [7] is -68.1% (active); in assay [8] it was 100%; in assay [9], 75.2%; in assay [10], 47.6%; in [11], 75.9%; in assay [12], 3.74% (active). Moreover, the growth in [13] is 21.7%; in assay [14], 43.5%; in assay [20], 64.2%; in [15], 55.9%; in assay [16], 89.2%; in [17], 66%. In [19], the growth is 35.7%.
As for `C=CCOc1ccc(/C(O)=C2\C(=O)C(=O)N(c3nccs3)C2c2ccccc2F)cc1` (configuration not stated), the growth is 119% in [1]; 102% in assay [2]; 80% in [3]; 92.3% in assay [4]; 94.4% in assay [5]; 106% in assay [6]. Moreover, the growth in assay [7] is 100%; in assay [8], 95.4%; in assay [9], 95.5%; in assay [10], 104%; in assay [11], 114%; in assay [12] it was 109%. Also, the growth in assay [13] is 92.1%; in assay [14], 112%; in assay [20] it was -20.5% (active); in assay [15], 116%; in [16], 85.1%; in [17], 125%. Also, in assay [19], the growth is 82.7%.
